Compounds with a hit are over-represented: about 4.9% of the library has one in this group of screens.
UCHL1 block: blocks human UCHL1 ubiquitin-rhodamine cleavage; inhibition, % at 20 µM; P09936; actives 0.2% (n = 47,000); purified UCHL1, Ub-rhodamine cleavage fluorescence
Target sequence (P09936 whole entry, looked up): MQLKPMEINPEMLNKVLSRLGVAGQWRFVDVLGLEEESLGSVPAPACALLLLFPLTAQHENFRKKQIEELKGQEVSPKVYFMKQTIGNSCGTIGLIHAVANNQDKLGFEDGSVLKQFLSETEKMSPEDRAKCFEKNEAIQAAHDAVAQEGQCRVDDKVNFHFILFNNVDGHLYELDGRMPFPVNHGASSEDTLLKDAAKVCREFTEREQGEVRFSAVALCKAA
USP8 inh: blocks human USP8 ubiquitin-rhodamine cleavage | P40818 | purified USP8, Ub-rhodamine cleavage fluorescence, 30 min | inhibition, % at 20 µM | actives 4.2% (n = 47,000) | AID 1645853
USP7 inh: human USP7 deubiquitinase inhibition. AID 1645854. purified USP7, Ub-rhodamine cleavage fluorescence. inhibition, % at 20 µM. actives 0.3% (n = 47,000). Q93009
USP10 inh: human USP10 deubiquitinase inhibition. actives 1.1% (n = 47,000). Q14694. AID 1645856. purified USP10, Ub-rhodamine fluorescence, 60 min. inhibition, % at 20 µM
OTUD3 block: blocks human OTUD3 ubiquitin-rhodamine cleavage; Q5T2D3; purified OTUD3, Ub-rhodamine fluorescence, 2 h; inhibition, % at 25 µM; actives 0.7% (n = 47,000); AID 1645858
* hit, by the source's call. No stated cut-off is given here; in the data, active means inhibition above about 30%; inactive means the rest.

SMILES | UCHL1 block | USP8 inh | USP7 inh | USP10 inh | OTUD3 block
Cn1cc(C(=O)N2CCC3(CC2)CO[C@H]([C@@]2(C)CC[C@@H](C(C)(C)O)O2)C3)c2ccccc21 | -1 | -16 | 3 | -4 | 3
Cc1ccccc1C(=O)c1ccc(C(=O)NC2CCCCCC2)[nH]1 | 2 | 41* | 7 | 11 | 4
COc1ccc(NC(=O)Cn2cc(C(=O)c3ccccc3)c(=O)c3cc4c(cc32)OCCO4)cc1OC | -2 | 0 | 0 | 0 | -4
O=C(CCCCn1c(=O)c2ccccc2n(CC(=O)Nc2ccc3c(c2)OCCO3)c1=O)NCc1ccco1 | 0 | 3 | 7 | 43* | 8
CC(C)CN1CCN(S(=O)(=O)c2cc(-c3nnc(C4CC4)o3)co2)CC1 | -2 | -3 | -2 | -5 | 0
Cc1ccc(CNC(=O)CCCn2c(=O)c3ccccc3n(CC(=O)Nc3cc(C)[nH]n3)c2=O)cc1 | -2 | 4 | -1 | 1 | -4
Cc1cc(OCC(=O)Nc2ccccc2C(=O)Nc2ccccc2)ccc1Cl | -1 | 21 | 10 | 35* | 4
O=C(c1ccc(Cl)cc1)N(c1ccccn1)C1CCCCC1 | 11 | 54* | 52* | 71* | 44*
Cc1ccc(NC(=O)c2ccc3nn(CC(=O)Nc4ccc(F)cc4F)c(=O)n3c2)cc1 | -1 | 57* | 17 | 3 | 15
O=C(c1ccccc1NS(=O)(=O)c1ccc(F)c(F)c1)N(CCO)Cc1ccccc1 | -2 | -32 | -3 | 1 | 12
CSc1cccc(NC(=O)COc2cccc3ccccc23)c1 | 10 | 43* | 15 | 26 | 14
c1ccc2c(c1)N=C(c1ccc3c(c1)OCO3)CCN2 | -9 | 78* | -9 | -7 | -14
COc1ccc(-c2c(C)nc3c(-c4ccsc4)cnn3c2N)cc1 | 0 | 32* | 2 | 3 | 7
CCCn1c(=O)c(-c2ccc(C(=O)NCc3ccc(OC)cc3)cc2)nc2cccnc21 | 5 | 65* | 31* | 33* | 23
O=C(Nc1ccc(-c2nnc3n2CCCCC3)cc1)c1ccc2c(c1)OCO2 | 1 | -3 | 2 | -3 | 7
CCCn1c(N)c(C(=O)CN2CCN(Cc3ccc(C#N)cc3)CC2)c(=O)[nH]c1=O | -3 | -9 | 0 | -6 | -6
CCCCCCCC1OC(=O)Cc2cc(O)c(O)c(O)c21 (stereo unspecified) | 63* | 77* | 75* | 82* | 92*
COc1ccc(CCNC(=O)Cn2c(=O)n(CCCC(=O)NC3CCCC3)c(=O)c3cc(Cl)ccc32)cc1OC | -5 | -13 | -7 | -1 | 9
O=C(Nc1ccc(-n2cccc2)c(Cl)c1)c1cccc([N+](=O)[O-])c1 | 6 | -2 | -38 | 9 | -6
Cc1ccc(Cn2cnc3c(nnn3-c3cccc(F)c3)c2=O)cc1 | 2 | 42* | 7 | 8 | 7
CCc1noc(-c2ccc(-n3cnc(C(=O)NC4CCCC4)c3)nc2)n1 | 1 | 15 | 4 | 3 | 0
CCN(C(=O)c1cc2c(Cl)nc3ccccc3c2s1)c1ccccc1F | 0 | -5 | 1 | 2 | 10
Cc1nn(-c2ccc(Cl)cc2)c2[nH]c(=O)c(CNCCN(C)C)cc12 | -4 | 53* | -4 | -9 | -17
COc1cccc(NC(=O)CCn2c(=O)c3cccn3c3ccccc32)c1 | 4 | 5 | 4 | 0 | -41
Cc1noc(C)c1CN1CC[C@H]2O[C@H](C(=O)NCc3ccco3)CC[C@H]21 | -5 | -277 | -1 | -4 | 33*
SMILES | UCHL1 block | USP8 inh | USP7 inh | USP10 inh | OTUD3 block
O=c1[nH]c2c(cnn2Cc2ccccc2)c(O)c1-c1nc(-c2ccccc2F)no1 | -4 | 6 | 0 | 0 | -1
Cc1nn(-c2ccccc2)c2c1C(c1cccnc1)c1c(ncn3nc(-c4cccc5ccccc45)nc13)O2 (stereo unspecified) | 9 | 16 | 9 | 8 | 11
CCN1CCN(C(=O)c2sc(-c3ccc(F)cc3)nc2C)CC1 | 0 | -12 | 0 | -2 | -1
CN1[C@@H](CCC(=O)N2CCN(c3ccccn3)CC2)CNC(=O)[C@@H]2[C@H]1CCN2CC(C)(C)C | -2 | -4 | -2 | -1 | -2
CCN1CCC2(CC1)N=C(c1ccc3c(c1)OCO3)CC(c1ccccc1O)N2 (stereo unspecified) | -2 | 34* | -1 | 0 | -3
O=c1ccc(-c2nc(-c3cnccn3)no2)cn1Cc1noc(-c2ccccc2)n1 | -1 | 0 | 5 | -4 | -10
O=C(Nc1ccc2c(c1)OCO2)c1cc(-c2ccc(Cl)cc2)nc2ccccc12 | 0 | -57 | 2 | 1 | 9
Cc1ccc(-n2nnc(C(=O)Nc3ccc(C)c(C)c3)c2C)cc1 | 2 | 40* | 8 | 4 | 10
COc1ccccc1-c1noc(-c2nn(-c3ccc(C)c(C)c3)ccc2=O)n1 | 0 | -4 | -25 | -4 | -26
OCCCn1c(-c2ccccc2)cn2c(-c3ccccc3)c(-c3ccccc3)nc12 | 3 | 30 | 2 | -2 | 13
Cc1ccc(CNC(=O)c2ccc3nn(CC(=O)Nc4ccccc4F)c(=O)n3c2)cc1 | 0 | 67* | 10 | 23 | -10
O=C(NCc1ccccc1)c1cc2occc2c(Nc2ccc(F)cc2)n1 | 1 | -11 | 2 | 18 | -9
Cc1ncc(CN2CCCCC2c2nc(C)c3c(n2)N(Cc2ccccn2)C(=O)CC3)s1 (stereo unspecified) | -6 | 0 | 1 | -7 | -4
Cc1nnc(-c2ccc3ccn(CC(=O)NC4CCCC4)c3c2)o1 | -1 | -7 | 0 | -1 | -6
CCOc1ccc(CCNC(=O)CCc2nc3cccnc3n2Cc2ccc(OC)cc2)cc1 | 1 | -2 | 7 | -3 | 1
O=C(NC1CCCC1)c1cccn1Cc1noc(-c2ccccc2)n1 | 6 | 32* | -10 | 3 | 9
COc1ccc2c(C)c(CC(=O)N[C@@H](Cc3c[nH]c4ccc(O)cc34)C(=O)O)c(=O)oc2c1C | 3 | 45* | 1 | 7 | 7
Fc1ccc(CNc2nn3c(-c4cccnc4)cnc3s2)cc1 | -1 | -3 | -16 | 5 | -3
COc1ccc(C(=O)Nc2ccc3c(c2)C(=O)N(C)c2ccccc2O3)cc1 | 5 | 8 | 6 | 5 | 0
CCc1ccccc1NC(=O)Cn1c(SCc2ccc(F)cc2)nc2cccnc21 | 2 | 70* | 22 | 36* | 27

High-throughput results deposited in PubChem BioAssay by Buhrlage Lab, Dana-Farber Cancer Institute and Novartis Institutes for BioMedical Research (Cambridge, Mass).
